Results: PubChem BioAssay (NCI)
The panel holds about 83,000 compounds, 20% with a hit somewhere; the sample as a whole holds those more often.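 Activity criterion: percent growth below 10, measured after cells in 96-well plates were exposed to a single compound concentration for 48 hours.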 Values without a mark were called inactive. The source made the active and inactive calls.

Columns and labels:
Test in all cases: NCI-60 one-dose screen, 48 h (100 = growth as untreated, 0 = no growth, -100 = all killed)
Conditions in all cases: 10 µM unless noted
T-47D breast = system: T-47D breast
BT-549 breast = system: BT-549 breast
MDA-MB-435 melanoma = system: MDA-MB-435 melanoma
MCF7 breast = system: MCF7 breast
HCT-116 colon = system: HCT-116 colon
HCC-2998 colon = system: HCC-2998 colon
KM12 colon = system: KM12 colon
SW-620 colon = system: SW-620 colon

| Compound | growth (T-47D breast) | growth (BT-549 breast) | growth (MDA-MB-435 melanoma) | growth (MCF7 breast) | growth (HCT-116 colon) | growth (HCC-2998 colon) | growth (KM12 colon) | growth (SW-620 colon) |
| --- | --- | --- | --- | --- | --- | --- | --- | --- |
| Cc1c(F)cccc1NC(=O)c1sc2nc3c(cc2c1N)CCCCC3 | 63.6% | 73.6% | 9.59% (active) | 14.8% | 49.8% | 75.8% | 34.8% | – |
| O=C(Cn1c2ccccc2c2ccncc21)N/N=C/c1c[nH]c2ccccc12 | 90.2% | 94.4% | 33.8% | 37.8% | 4.33% (active) | 87.5% | 60.5% | – |
| C#C[C@H](O)/C=C/CCCCCCC#C[C@H](O)CC[C@@H](O)C#CCCCCCC/C=C/[C@@H](O)C#C | 76% | 93.9% | 92.5% | 68.5% | 57.3% | 95.2% | 93.2% | – |
| Cc1cn(-c2nc3c(c(NCc4ccccc4)n2)COCC3)c2cccc(C(N)=O)c12 | 62.7% [0.5 µM] | 89% [0.5 µM] | 63.9% [0.5 µM] | 35.5% [0.5 µM] | 11.4% [0.5 µM] | 69.9% [0.5 µM] | 63.2% [0.5 µM] | – |
| CC/C(=C(\CC)c1ccc(OCCN(CC)CC)cc1)c1ccc(OCCN(CC)CC)cc1 | 12.3% | – | 15.4% | 30.1% | 16.7% | 63.2% | 33.5% | 9.59% (active) |
| CCCCCCCCCCCCCCCC(=O)NS(=O)(=O)OC[C@H]1O[C@@H](n2cnc3c(N)ncnc32)[C@H](O)[C@@H]1O | -16.9% (active) | – | -74.5% (active) | 5.8% (active) | -25.8% (active) | -85.9% (active) | -39.2% (active) | -39.2% (active) |
| COc1ccccc1P(c1ccccc1OC)c1ccccc1OC | 87.6% | – | 115% | 95.9% | 94.2% | -97.4% (active) | 86.4% | 103% |
| CNC(=O)NN | 92.3% | – | 102% | 98.1% | 93.6% | 101% | 101% | 93.7% |
| NC(=S)NNC1CCCCC1 | 80% | – | 106% | 88.8% | 91.8% | 100% | 99.9% | 99.7% |
| CCN(CC)c1ccc(C2CC(c3cc(OC)c(OC)c(OC)c3)=NN2)cc1 (configuration not stated) | 29.9% | – | 21.6% | 6.88% (active) | 9.61% (active) | 21.2% | 11.1% | 18.4% |
| CCC(N)(C(=O)O)c1ccc(F)cc1 (configuration not stated) | 111% | – | 105% | 93.5% | 91.3% | 95.4% | 105% | 110% |
